# Laboratory results from the supplement of paper PMC10338343.
# ± gives the standard deviation.
# Test system: EfPiwi piRISC loaded with piRNA #1 (26 nt)
# Test: pre-steady-state target cleavage rate (min^-1); auxiliary factor: 500 nM Ephydatia muelleri Gtsf1; guide: piRNA #1 5'p-UGAGGUAGUAGGUUGUAUAGUAUCCA; MIWI and MILI are mouse PIWI proteins and EfPiwi is from a freshwater sponge; tags in brackets are library labels; higher = faster piRNA-guided slicing of the target
# In short: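 Cleave-'n-Seq reactions paired 0.1 nM transcribed, DNA-blocked target RNA library with 1 nM active affinity-purified piRISC holding one synthetic guide, plus or minus 500 nM GTSF1 partner protein, in HEPES–potassium acetate buffer at 33 °C for 0–8 or 0–960 min. After sequencing of uncleaved targets and normalisation to depth and weakly complementary targets, the pre-steady-state cleavage rate was taken from a burst-and-steady-state fit. Three trials were pooled, and k3 was capped at 0.0001 min^-1.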
row,Sequence,pre-steady-state target cleavage rate
1,GGAGACGAUACUAUACACCUACUACCUCA,0.0134 ± 0.0055
2,GGAGACCAUACUAUCAACCUACUACCUCA,0.0101 ± 0.005
3,GGAGACGAUUCUAUACAUCCUACUACCUCA,0.00332 ± 0.0024
4,GGAGAGGAUACUAUACAACCUACAACCACA,0.00436 ± 0.0017
5,GGAGAGGAUACUUUACAACCUACAACCUCA,0.00228 ± 0.0015
6,GGAGACGAUACUAUACAAGCUACUACCUGA,0.00333 ± 0.0015
7,GGAGAGCAUACUAUUCAACCUACUACCUCA,0.00555 ± 0.0041
8,GGAGACCAUACUAUACAUCGUACUACCUCA,0.0027 ± 0.0021
9,GGAGACGAUACUAUACAACGUACUUCCUCA,0.00359 ± 0.0013
10,GGAGACGAUACUAUACAACCUUCUACCACA,0.00454 ± 0.0022
11,GGAGACGAUACUAUACAACCUACUACGCUCA,0.00415 ± 0.0014
12,GGAGACCUUACAAUACAUCCUACUACCUCA,0.00553 ± 0.004
13,GGAGAGGAUACUAUACAUCCUACUACCUGA,0.00462 ± 0.002
14,GGAGACCAUGCUAUACAACCUACUACCUCA,0.00746 ± 0.0043
15,GGAGUGCAUACUAUACAUCCUACUACCUCA,0.0107 ± 0.0041
16,GGAGUGGAUACUAUACAACCUACUAUCCUCA,0.00685 ± 0.0028
17,GGAGACCUUACUAUACAACCUACUACCCUCA,0.00416 ± 0.0023
18,GGAGACCUAACUAUACAACGUACUACCUCA,0.00454 ± 0.0022
19,GGAGUGGAUACUUUACAACGUACUACCUCA,0.00254 ± 0.0014
20,GGAGACGAUAGUAUACAUCCUACUACCUCA,0.00323 ± 0.0026
21,GGAGAGGAUACAAUACUACCUACUACCUCA,0.00424 ± 0.0028
22,GGAGACCAUACUAUACAACCUACUUCCACA,0.0032 ± 0.0032
23,GGAGUGGAUUCUAUACAUCCUACUACCUCA,0.00479 ± 0.0026
24,GGAGAGGAUACUAUACAACACUACUACCUCA,0.00804 ± 0.0043
